From PubChem BioAssay (Tox21)
Values without a mark were called inactive. Records with an inconclusive call do not appear. Entries that show only a call come without a potency. The source made the active and inactive calls. Unless noted, calls come from the whole dose curve.

Tests used:
[1] = Nuclear factor erythroid 2-related factor 2/antioxidant responsive element (Nrf2/ARE) small molecule agonists: qHTS cell viability counter screen in human keratinocytes (AID 1919968; active = well fitted curve in the direction sought with a large enough effect in the repeat runs; an effect the other way counts as inactive or inconclusive; note: nearly all actives have a fitted effect of over 55% in size); details: KeratinoSens HaCaT ARE cells viability, CellTiter-Fluor, 24 h; series mostly up to 92.4 µM
In short: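 In human HaCaT keratinocytes stably expressing an ARE-driven luciferase, compound exposure lasted 23 h at 37 C under 5% CO2. Viable cells are quantified with a protease-based fluorogenic reagent (CellTiter-Fluor) read 1 h after addition.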

[2] = Nuclear factor erythroid 2-related factor 2/antioxidant responsive element (Nrf2/ARE) small molecule agonists: luciferase reporter gene qHTS assay in human keratinocytes (AID 1919969); details: KeratinoSens HaCaT ARE-luciferase, luminescence, 24 h; series mostly up to 92.4 µM; note: nearly all actives have a fitted effect of over 35% in size; note: potency is the fitted concentration of half-maximal effect
[3] = biological target: Gonadotropin-releasing hormone receptor (Homo sapiens) (UniProt P30968); assay: Human gonadotropin-releasing hormone receptor (GnRHR) small molecule agonists, calcium flux assay in GnRHR-HEK293 cells (AID 1920063); details: calcium flux fluorescence, agonist mode; series mostly up to 57.6 µM; note: nearly all actives have a fitted effect of over 35% in size
Sequence of Gonadotropin-releasing hormone receptor (Homo sapiens) (P30968 whole entry, looked up): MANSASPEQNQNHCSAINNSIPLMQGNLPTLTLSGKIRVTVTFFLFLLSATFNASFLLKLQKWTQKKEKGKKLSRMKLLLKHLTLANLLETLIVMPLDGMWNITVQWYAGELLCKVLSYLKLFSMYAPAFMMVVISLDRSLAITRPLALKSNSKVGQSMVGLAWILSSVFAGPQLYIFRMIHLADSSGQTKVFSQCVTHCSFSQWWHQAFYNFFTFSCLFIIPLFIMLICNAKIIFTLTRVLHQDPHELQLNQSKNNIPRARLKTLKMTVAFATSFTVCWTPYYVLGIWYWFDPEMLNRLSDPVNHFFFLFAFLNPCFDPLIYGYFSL
In short: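 Intracellular calcium rise is the read-out: engineered human GnRHR HEK293 cells, dye-loaded, are exposed to DMSO-dissolved compounds and fluorescence at Ex/Em 480/540 is tracked for 3 min.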

[4] = biological target: KiSS-1 receptor (Homo sapiens) (UniProt Q969F8); assay: Human kisspeptin (KISS1R) small molecule agonists, calcium flux assay in KISS1R-HEK293 cells (AID 1920064; active = well fitted curve in the direction sought with a large enough effect in the repeat runs; an effect the other way counts as inactive or inconclusive); details: KISS1R-HEK293, calcium flux fluorescence, agonist; series mostly up to 76.8 µM
Sequence of KiSS-1 receptor (Homo sapiens) (Q969F8 whole entry, looked up): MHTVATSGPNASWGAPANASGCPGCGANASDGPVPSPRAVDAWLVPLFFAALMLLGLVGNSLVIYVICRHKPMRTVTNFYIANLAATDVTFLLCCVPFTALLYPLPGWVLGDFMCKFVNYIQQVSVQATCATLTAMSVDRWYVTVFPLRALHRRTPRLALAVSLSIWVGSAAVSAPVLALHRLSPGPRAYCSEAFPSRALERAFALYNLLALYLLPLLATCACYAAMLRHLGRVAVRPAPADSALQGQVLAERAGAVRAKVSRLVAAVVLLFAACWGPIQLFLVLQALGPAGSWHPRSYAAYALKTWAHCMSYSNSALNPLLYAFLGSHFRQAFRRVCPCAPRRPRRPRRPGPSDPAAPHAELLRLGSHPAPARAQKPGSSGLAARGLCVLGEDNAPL
In short: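 Concentration-response testing used 15 concentrations in triplicate on human KISS1R-expressing HEK293 cells. Calcium-dependent fluorescence (Ex/Em 480/540) was followed kinetically for 3 min after compound transfer.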

[5] = G protein-coupled receptor (GPCR) small molecule agonists, calcium flux assay: HEK293 wild type cell line counter screen (AID 1920065); details: HEK293 WT calcium flux, fluorescence, agonist mode; series mostly up to 57.6 µM
In short: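 Fluorescence intensity signals activation. After overnight (18 h) culture and a 1 h calcium dye load at 37 C, compounds are added by pin tool and the plate read at 480/540 nm for 3 min in 1 s steps.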

[6] = p53 small molecule agonists, cell-based qHTS assay with human liver microsomes: qHTS cell viability counter screen (AID 1963579); details: p53RE-bla HCT-116 viability, ATP luminescence, 16 h, HLM; series mostly up to 66 µM; note: nearly all actives have a fitted effect of over 45% in size
In short: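 Tox21 library compounds, delivered from DMSO stocks, were tested on p53RE-bla cells together with 0.5 mg/mL human liver microsomes and 0.5 mg/mL NADPH (final) over 16 h at 37 C; CellTiter-Glo luminescence served as the cytotoxicity measure.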

[7] = p53 small molecule agonists, cell-based qHTS assay: qHTS cell viability counter screen (AID 1963581); details: p53RE-bla HCT-116 viability, ATP luminescence, 16 h; series mostly up to 66 µM; note: nearly all actives have a fitted effect of over 45% in size
In short: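 Luminescence from CellTiter-Glo, reflecting ATP content, serves as the cytotoxicity measure; it is taken after the 2 h reporter substrate step in HCT-116 p53RE-bla cells dosed for 16 h at 37 C.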

[8] = biological target: 5-hydroxytryptamine receptor 2A (Homo sapiens) (UniProt P28223); assay: 5-hydroxytryptamine receptor 2A (HTR2A) small molecule antagonists, cell-based qHTS assay (AID 1963586); details: HTR2A-CHO cells, DOI-induced calcium flux, fluorescence; series mostly up to 61.5 µM; note: nearly all actives have a fitted effect of over 45% in size
Sequence of 5-hydroxytryptamine receptor 2A (Homo sapiens) (P28223 whole entry, looked up): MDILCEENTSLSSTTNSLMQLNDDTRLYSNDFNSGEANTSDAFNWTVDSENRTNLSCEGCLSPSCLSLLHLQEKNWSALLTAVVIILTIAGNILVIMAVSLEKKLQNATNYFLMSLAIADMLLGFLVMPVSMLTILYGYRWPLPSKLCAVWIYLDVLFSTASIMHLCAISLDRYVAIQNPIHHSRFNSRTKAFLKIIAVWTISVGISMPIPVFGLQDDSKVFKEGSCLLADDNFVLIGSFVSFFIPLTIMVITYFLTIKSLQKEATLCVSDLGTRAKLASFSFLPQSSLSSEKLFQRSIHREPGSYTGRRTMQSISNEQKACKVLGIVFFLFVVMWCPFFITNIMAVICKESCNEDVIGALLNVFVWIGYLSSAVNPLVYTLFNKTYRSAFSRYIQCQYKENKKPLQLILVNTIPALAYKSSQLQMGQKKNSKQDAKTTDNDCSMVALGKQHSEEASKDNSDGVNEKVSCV
In short: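 CHO cells stably expressing human HTR2A were plated for 18 h at 37 C, then loaded with calcium dye for 1 h. Compounds were preincubated 5 min at room temperature before DOI (4 nM solution) was added. Kinetic fluorescence was read for 3 min.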

[9] = biological target: 5-hydroxytryptamine receptor 2A (Homo sapiens) (UniProt P28223); assay: 5-hydroxytryptamine receptor 2A (HTR2A) small molecule agonists, cell-based qHTS assay (AID 1963587); details: HTR2A-CHO cells, calcium flux fluorescence, agonist mode; series mostly up to 76.8 µM; note: nearly all actives have a fitted effect of over 30% in size
In short: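 HTR2A-CHO cells, plated 18 h at 37 C/5% CO2, dye-loaded 1 h at 37 C; compounds in DMSO added by pin tool (agonist mode). Intracellular calcium flux read as kinetic fluorescence on FDSS over 2 min at 1 s intervals.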

[10] = biological target: Muscarinic acetylcholine receptor M1 (Homo sapiens) (UniProt P11229); assay: Cholinergic receptor muscarinic 1 (CHRM1) small molecule antagonists, cell-based qHTS assay (AID 1963588); details: CHRM1-CHO antagonist mode, calcium flux fluorescence; series mostly up to 61.5 µM; note: nearly all actives have a fitted effect of over 40% in size; note: potency is the fitted concentration of half-maximal effect
Sequence of Muscarinic acetylcholine receptor M1 (Homo sapiens) (P11229 whole entry, looked up): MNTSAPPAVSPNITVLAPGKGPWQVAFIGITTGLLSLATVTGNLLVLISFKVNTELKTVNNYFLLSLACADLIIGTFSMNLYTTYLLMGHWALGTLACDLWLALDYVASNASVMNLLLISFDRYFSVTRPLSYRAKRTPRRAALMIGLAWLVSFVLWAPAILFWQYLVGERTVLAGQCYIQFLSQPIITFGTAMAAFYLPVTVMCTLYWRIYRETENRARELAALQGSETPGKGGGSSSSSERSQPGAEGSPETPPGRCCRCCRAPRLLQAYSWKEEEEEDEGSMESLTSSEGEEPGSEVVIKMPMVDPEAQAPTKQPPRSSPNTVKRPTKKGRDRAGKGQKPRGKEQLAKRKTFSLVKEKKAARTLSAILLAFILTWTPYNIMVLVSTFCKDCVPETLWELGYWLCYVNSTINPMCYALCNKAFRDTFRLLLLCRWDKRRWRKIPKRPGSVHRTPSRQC
In short: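 Compounds were tested at 15 concentrations in three independent runs. Dye-loaded CHRM1-CHO cells were exposed 5 min at room temperature before stimulation by acetylcholine added at 50nM. Intracellular calcium was read kinetically on FDSS for 3 min.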

[11] = cAMP Responsive Elements (CRE) small molecule agonists, cell-based qHTS assay (AID 1963590); details: CRE-bla HEK293T, beta-lactamase FRET ratio, 3 h; series mostly up to 92.4 µM
In short: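 Compound exposure lasted 3 h at 37 C/5% CO2 in CRE-bla HEK 293T cells grown in assay medium with 10% dialyzed FBS and 25 mM HEPES. Reporter signal came from LiveBLAzer B/G FRET substrate, 2 h, room temperature.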

[12] = cAMP Responsive Elements (CRE) small molecule antagonists, cell-based qHTS assay (AID 1963591; active = well fitted inhibition curve with a large enough effect in the signal ratio in the repeat runs, not every such curve was filed as active; the % refers to the signal ratio); details: CRE-bla HEK293T, beta-lactamase FRET ratio; series mostly up to 92.4 µM
In short: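 Stimulation used NKH477 at a final 0.25 uM for 3 h in compound-treated CRE-bla HEK293T cells, seeded 18 h beforehand. Reporter activity was measured with LiveBLAzer B/G FRET substrate after 2 h at room temperature.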

[13] = biological target: Beta-2 adrenergic receptor (Homo sapiens) (UniProt P07550); assay: Adrenergic beta2 receptor (ADRB2) small molecule antagonists, cell-based qHTS assay (AID 1963592); details: CHO-ADRB2 cells, isoproterenol-stimulated cAMP HTRF ratio, 0.5 h; series mostly up to 92.4 µM; note: nearly all actives have a fitted effect of over 50% in size
Sequence of Beta-2 adrenergic receptor (Homo sapiens) (P07550 whole entry, looked up): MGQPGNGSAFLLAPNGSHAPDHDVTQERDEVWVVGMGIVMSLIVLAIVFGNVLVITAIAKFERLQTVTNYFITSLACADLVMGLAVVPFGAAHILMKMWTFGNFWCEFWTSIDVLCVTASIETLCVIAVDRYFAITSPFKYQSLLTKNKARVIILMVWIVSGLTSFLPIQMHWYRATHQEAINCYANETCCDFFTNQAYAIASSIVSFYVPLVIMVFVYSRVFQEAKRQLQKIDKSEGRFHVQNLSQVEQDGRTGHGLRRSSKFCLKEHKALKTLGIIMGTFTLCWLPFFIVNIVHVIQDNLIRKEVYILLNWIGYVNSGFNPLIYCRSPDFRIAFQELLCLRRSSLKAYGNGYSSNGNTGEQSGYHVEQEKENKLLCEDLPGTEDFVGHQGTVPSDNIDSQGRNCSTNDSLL
In short: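 Assay format: CHO-ADRB2 cells, 18-20hr seeding at 37C/5% CO2, then compound plus 1nM isoproterenol agonist mix for 0.5hr RT. Homogeneous time-resolved fluorescence cAMP detection after 1hr, expressed as 665/615 nm ratio.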

[14] = biological target: Beta-2 adrenergic receptor (Homo sapiens) (UniProt P07550); assay: Adrenergic beta2 receptor (ADRB2) small molecule agonists, cell-based qHTS assay (AID 1963593); details: CHO-ADRB2 cells, cAMP HTRF, 30 min; series mostly up to 92.4 µM;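 note: CHO cells stably overexpressing human ADRB2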
In short: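 CHO cells stably over-expressing ADRB2 were plated overnight at 37C, then dosed with compounds plus a stimulation mix containing 100uM IBMX and 25uM Ro-20-1724 for 0.5hr at room temperature. cAMP was measured by HTRF competition, 1hr.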

[15] = biological target: D(2) dopamine receptor (Homo sapiens) (UniProt P14416); assay: Dopamine D2 receptor (DRD2) small molecule agonists, cell-based qHTS assay (AID 1963594); details: HEK293-DRD2 cAMP HTRF, agonist mode, 30 min; series mostly up to 92.4 µM; note: nearly all actives have a fitted effect of over 35% in size
Sequence of D(2) dopamine receptor (Homo sapiens) (P14416 whole entry, looked up): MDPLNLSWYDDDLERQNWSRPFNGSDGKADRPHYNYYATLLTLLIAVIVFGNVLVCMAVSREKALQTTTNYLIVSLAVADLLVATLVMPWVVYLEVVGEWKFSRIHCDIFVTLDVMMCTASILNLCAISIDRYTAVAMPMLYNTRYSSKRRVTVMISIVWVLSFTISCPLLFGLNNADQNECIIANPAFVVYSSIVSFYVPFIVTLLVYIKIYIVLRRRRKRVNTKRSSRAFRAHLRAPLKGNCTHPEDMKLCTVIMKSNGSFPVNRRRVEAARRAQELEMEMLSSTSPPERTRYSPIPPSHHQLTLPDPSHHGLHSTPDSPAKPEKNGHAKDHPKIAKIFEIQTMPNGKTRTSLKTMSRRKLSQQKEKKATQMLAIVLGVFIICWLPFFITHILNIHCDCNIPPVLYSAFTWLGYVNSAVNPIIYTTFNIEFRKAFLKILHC
In short: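 HEK293 cells stably expressing DRD2 were cultured 24 h at 37 C, then given Ro20-1724 (0.1 mM final) and compounds for 10 min at room temperature. NKH477 (200nM) was then added for 30 min. cAMP was read by HTRF.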

[16] = biological target: D(2) dopamine receptor (Homo sapiens) (UniProt P14416); assay: Dopamine D2 receptor (DRD2) small molecule antagonists, cell-based qHTS assay (AID 1963595; active = well fitted inhibition curve with a large enough effect in the signal ratio in the repeat runs, with a control signal flat; the % refers to the signal ratio; note: potency is the fitted concentration of half-maximal effect); details: HEK293-DRD2 cAMP HTRF antagonist mode; series mostly up to 92.4 µM
In short: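 Antagonist mode in DRD2-HEK293 cells: after compound addition with 0.1 mM Ro20-1724, cells received quinpirole (12 nM) and NKH477 (200 nM) for 30 min at room temperature; HTRF cAMP read after 1 h detection.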

[17] = biological target: Muscarinic acetylcholine receptor M1 (Homo sapiens) (UniProt P11229); assay: Cholinergic receptor muscarinic 1 (CHRM1) small molecule agonists, cell-based qHTS assay (AID 1963589); details: CHRM1-CHO cells, agonist mode, calcium flux fluorescence; series mostly up to 76.8 µM; note: nearly all actives have a fitted effect of over 35% in size
In short: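 Fluorescent calcium dye reports M1 activation in stably transfected CHO cells. Compounds, 15 concentrations, added after 1 h dye loading at 37 C; kinetic reading at 1 sec intervals.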

[18] = p53 small molecule agonists, cell-based qHTS assay (AID 1963582; active = well fitted activation curve with a large enough effect in the signal ratio in the repeat runs, not every such curve was filed as active; the % refers to the signal ratio); details: HCT-116 p53RE-bla reporter, beta-lactamase FRET ratio, 16 h; series mostly up to 66 µM
In short: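 After plating, p53RE-bla cells sat 5 h in the incubator; compounds or DMSO vehicle were pinned in; a 16 h incubation at 37 C followed; FRET substrate was added and, 2 h later at RT, fluorescence was measured.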

In the case of `CC1=C(C(=O)O)N2C(=O)[C@@H](NC(=O)[C@H](N)C3=CCC=CC3)[C@H]2SC1`, the Potency [1] is reported as “inactive”, the Potency [2] is reported as “inactive” and the Potency [3] is reported as “inactive”. The Potency [4] was “inactive”, the Potency [5] was “inactive” and the Potency [6] was “inactive”. For the same molecule, the Potency [7] was “inactive”, the Potency [8] was “inactive” and the Potency [9] was “inactive”. For the same molecule, the Potency [10] was “inactive”, the Potency [11] was “inactive” and the Potency [12] was “inactive”. The Potency [13] was “inactive”, the Potency [14] was “inactive” and the Potency [15] was “inactive”. The Potency [16] was “inactive”.

In the case of `CC(C)(C)c1cc(CCC(=O)OCC(COC(=O)CCc2cc(C(C)(C)C)c(O)c(C(C)(C)C)c2)(COC(=O)CCc2cc(C(C)(C)C)c(O)c(C(C)(C)C)c2)COC(=O)CCc2cc(C(C)(C)C)c(O)c(C(C)(C)C)c2)cc(C(C)(C)C)c1O`, the Potency [1] is reported as “inactive”, the Potency [2] is reported as “inactive” and the Potency [3] is reported as “inactive”. The Potency [4] was “inactive”, the Potency [5] was “inactive” and the Potency [6] was “inactive”. For the same molecule, the Potency [7] was “inactive”, the Potency [8] was “inactive” and the Potency [9] was “inactive”. The Potency [10] was “inactive”, the Potency [11] was “inactive” and the Potency [12] was “inactive”. For the same molecule, the Potency [13] was “inactive” and the Potency [16] was “inactive”.

With `CCCC(=O)O[C@]1(C(=O)COC(=O)CC)CC[C@H]2[C@@H]3CCC4=CC(=O)CC[C@]4(C)[C@H]3[C@@H](O)C[C@@]21C` the activity change, negative = cytotoxicity [1] was -1.05% [at 19 µM], the activity, positive = activation [2] was -4.28% [at 19 µM] and the activity change [3] was 1.71% [at 11.8 µM, active compounds read high]. It also gave an activation [4] of -0.661% [at 15.8 µM], an activation [5] of -0.97% [at 11.8 µM] and an activity change, negative = cytotoxicity [6] of 0.226% [at 13.5 µM]. The activity, negative = inhibition [8] was -43.5% [at 12.7 µM], the activation [9] was 1.9% [at 15.9 µM] and the activity, negative = inhibition [10] was 0.329% [at 12.6 µM]. The activation [17] was 5.7% [at 15.8 µM], the activity change, negative = inhibition [12] was 0.328% [at 18.9 µM] and the activity change, negative = inhibition [13] was 0.289% [at 19 µM]. The activation [15] was 3.82% [at 19 µM].

For `O=C(NS(=O)(=O)/C=C/c1cccs1)c1ccc(F)cc1Br`, the Potency [1] was “inactive”, the Potency [2] was 27.3 µM (active) and the Potency [3] was “inactive”. For the same molecule, the Potency [4] was “inactive”, the Potency [5] was “inactive” and the Potency [6] was “inactive”. The Potency [7] was “inactive”, the Potency [9] was “inactive” and the Potency [10] was “inactive”. For the same molecule, the Potency [17] was “inactive”, the Potency [11] was “inactive” and the Potency [13] was “inactive”. For the same molecule, the Potency [15] was “inactive” and the Potency [16] was “inactive”.

With `C#CC(O)C(CC)CCCC` (stereo not drawn) the Potency [1] was “inactive”, the Potency [2] was “inactive” and the Potency [3] was “inactive”. The Potency [4] was “inactive”, the Potency [5] was “inactive” and the Potency [6] was “inactive”. For the same molecule, the Potency [7] was “inactive”, the Potency [8] was “inactive” and the Potency [9] was “inactive”. The Potency [10] was “inactive”, the Potency [17] was “inactive” and the Potency [11] was “inactive”. The Potency [12] was “inactive”, the Potency [13] was “inactive” and the Potency [14] was “inactive”. For the same molecule, the Potency [16] was “inactive”.

In the case of `O=S(=O)(Oc1ccc(Cl)cc1)c1ccccc1`, the Potency [1] is reported as “inactive”, the Potency [2] is reported as “inactive” and the Potency [3] is reported as “inactive”. For the same molecule, the Potency [4] was “inactive”, the Potency [5] was “inactive” and the Potency [6] was “inactive”. For the same molecule, the Potency [18] was “inactive”, the Potency [8] was “inactive” and the Potency [9] was “inactive”. The Potency [10] was 11.9 µM (active), the Potency [17] was “inactive” and the Potency [11] was “inactive”. For the same molecule, the Potency [12] was “inactive”, the Potency [13] was “inactive” and the Potency [15] was “inactive”. The Potency [16] was “inactive”.

In the case of `CC(=O)c1ccc2c(c1)N(CCCN(C)C)c1ccccc1S2`, the Potency [1] is reported as “inactive”, the Potency [2] is reported as “inactive” and the Potency [3] is reported as “inactive”. For the same molecule, the Potency [4] was “inactive”, the Potency [5] was “inactive” and the Potency [6] was “inactive”. The Potency [18] was “inactive”, the Potency [9] was “inactive” and the Potency [17] was “inactive”. For the same molecule, the Potency [11] was “inactive”, the Potency [12] was “inactive” and the Potency [13] was “inactive”. The Potency [15] was “inactive” and the Potency [16] was 1.68 µM (active).
